The campaign covered roughly 39,000 compounds. About 1,500 (3.8%) were called active. This is one part of a sample in which actives are shown more often than they occur.

The assay relates to HSkMC (human skeletal muscle cells). The assay is described as follows: cytotoxicity call (relative viability < 0.9). The note with it: 10 µM.
Regarding `C[C@@H]1CCCCO[C@H](CN(C)S(=O)(=O)c2cccs2)[C@@H](C)CN([C@@H](C)CO)C(=O)c2cc(NC(=O)Nc3ccc(C(F)(F)F)cc3)ccc2O1`, the cytotoxicity call is “active”.
For `Cc1ccc(S(=O)(=O)N(C)C[C@H]2Oc3c(NS(=O)(=O)c4ccccc4)cccc3C(=O)N([C@H](C)CO)C[C@@H]2C)cc1` the value was “inactive”.
For `C[C@H]1CCCCO[C@H](CN(C)C(=O)Nc2ccc(F)cc2)[C@@H](C)CN([C@@H](C)CO)C(=O)c2cc(NC(=O)Nc3ccc(F)cc3)ccc2O1` the value was “inactive”.
The entry for `C[C@@H]1CCCCO[C@H](CN(C)Cc2ccc(Cl)c(Cl)c2)[C@@H](C)CN([C@@H](C)CO)C(=O)c2cc(NC(=O)C3CCCCC3)ccc2O1` is “active”; for `C[C@@H]1CN([C@H](C)CO)C(=O)Cc2cc(NS(C)(=O)=O)ccc2O[C@H]1CN(C)Cc1ccc(C(F)(F)F)cc1` it is “inactive”.
Consider `C[C@@H]1CN([C@H](C)CO)C(=O)Cc2cc(NC(=O)Cc3cn(C)c4ccccc34)ccc2O[C@H]1CN(C)Cc1ccc(-c2ccccc2)cc1`, for which the cytotoxicity call is “active”.
For `C[C@@H]1CCCCO[C@H](CN(C)C(=O)c2ccccc2)[C@@H](C)CN([C@@H](C)CO)C(=O)c2cc(NS(=O)(=O)c3cccs3)ccc2O1` the value was “inactive”; for `C[C@@H]1CN([C@H](C)CO)C(=O)Cc2cc(NS(=O)(=O)c3ccccc3)ccc2O[C@H]1CN(C)Cc1ccc(Cl)c(Cl)c1`, “active”.
For `C[C@H]1CCCCO[C@@H](CN(C)C(=O)Nc2ccccc2)[C@@H](C)CN([C@@H](C)CO)C(=O)c2cc(NC(=O)NC3CCCCC3)ccc2O1` the value was “inactive”; for `C[C@H]1CCCCO[C@@H](CN(C)C(=O)Nc2ccc3c(c2)OCO3)[C@@H](C)CN([C@@H](C)CO)C(=O)c2cc(NC(=O)c3ccncc3)ccc2O1`, “inactive”; for `O=C1OCCN/C1=C/C(=O)c1ccccc1`, “inactive”.
The entry for `C[C@H]1CN([C@@H](C)CO)S(=O)(=O)c2ccc(C#Cc3ccc(F)cc3)cc2O[C@H]1CN(C)CC1CC1` is “inactive”; for `C[C@H](CO)N1C[C@H](C)[C@H](CN(C)C(=O)Nc2ccc(C(F)(F)F)cc2)Oc2c(NC(=O)Nc3ccc4c(c3)OCO4)cccc2C1=O` it is “inactive”.
For `Cc1ccc(C(=O)Nc2ccc(S(=O)(=O)O)c3cc(S(=O)(=O)O)cc(S(=O)(=O)O)c23)cc1NC(=O)c1cccc(NC(=O)Nc2cccc(C(=O)Nc3cc(C(=O)Nc4ccc(S(=O)(=O)O)c5cc(S(=O)(=O)O)cc(S(=O)(=O)O)c45)ccc3C)c2)c1`, the cytotoxicity call was “inactive”.
For `CCn1nc(C)c([C@@H](C)N)c1C` the value was “inactive”; for `C[C@@H]1CCCCO[C@H](CN(C)Cc2ccccc2)[C@@H](C)CN([C@H](C)CO)C(=O)c2cc(NC(=O)Nc3cccc4ccccc34)ccc2O1`, “inactive”; for `C[C@@H]1CN([C@@H](C)CO)C(=O)Cc2cc(NC(=O)Cn3cnnn3)ccc2O[C@@H]1CN(C)CC1CC1`, “inactive”.
The entry for `C[C@@H]1CCCCO[C@@H](CN(C)C(=O)Cc2ccccc2)[C@@H](C)CN([C@@H](C)CO)C(=O)c2cc(NS(=O)(=O)c3ccc(F)cc3)ccc2O1` is “inactive”; for `Cc1cc(C(=O)O)cc(S(N)(=O)=O)c1` it is “inactive”.
`Cc1noc(C)c1S(=O)(=O)Nc1ccc2c(c1)C(=O)N([C@H](C)CO)C[C@H](C)[C@@H](CN(C)Cc1ccc(Cl)c(Cl)c1)OCCCC[C@H](C)O2`: the cytotoxicity call is “inactive”.
On to `C[C@H](CO)N1C[C@H](C)[C@@H](CN(C)Cc2ccc(Cl)c(Cl)c2)Oc2ccc(NS(=O)(=O)c3ccccc3)cc2C1=O`, for which the cytotoxicity call is “inactive”.
The entry for `COCCOC(=O)N1C(=O)[C@@]2(c3cc(C#Cc4ccc(OC)cc4)ccc31)[C@H](c1ccc(OCCO)cc1)N1[C@H](c3ccccc3)[C@H](c3ccccc3)OC(=O)[C@H]1[C@@H]2C(=O)NC[C@H](O)c1ccccc1` is “inactive”; for `C[C@@H]1CN([C@@H](C)CO)C(=O)c2cc(NS(=O)(=O)c3ccccc3)ccc2O[C@@H](C)CCCCO[C@@H]1CN(C)C(=O)Nc1ccc(C(F)(F)F)cc1` it is “active”; for `O=C(O)c1ccc(C(=O)O)nc1` it is “inactive”.
On to `C=CC(=O)Nc1cccc(C)c1Nc1ncc2cc(-c3c(Cl)c(OC)cc(OC)c3Cl)ccc2n1`, for which the cytotoxicity call is “inactive”.
Consider `C[C@@H]1CN([C@H](C)CO)C(=O)c2cc(NS(=O)(=O)c3ccccc3)ccc2O[C@@H]1CN(C)Cc1ccc(-c2ccccc2)cc1`, for which the cytotoxicity call is “inactive”.
On to `C[C@@H]1CCCCO[C@@H](CN(C)Cc2ccc(C(F)(F)F)cc2)[C@H](C)CN([C@H](C)CO)C(=O)c2cc(NS(C)(=O)=O)ccc2O1`, for which the cytotoxicity call was “inactive”.
`C[C@H](CO)N1C[C@H](C)[C@@H](CN(C)Cc2ccc(F)cc2)Oc2cc(C#CC3CC3)ccc2S1(=O)=O`: the cytotoxicity call is “inactive”.
For `COc1ccc2c(c1)n(CCN)c(=O)n2C(=O)[C@@H]1C[C@H](C)CC[C@H]1C(C)C` the value was “active”.
For `NS(=O)(=O)c1ccc2c(c1)COC2` the value was “inactive”.
For `Cc1noc(C)c1S(=O)(=O)N(C)C[C@H]1Oc2ccc(NS(C)(=O)=O)cc2CC(=O)N([C@@H](C)CO)C[C@H]1C` the value was “inactive”.
`COc1ccc(CN(C)C[C@@H]2Oc3ccc(NS(=O)(=O)c4c(C)noc4C)cc3CC(=O)N([C@H](C)CO)C[C@H]2C)cc1`: the cytotoxicity call is “inactive”.
The entry for `C[C@H](CO)N1C[C@H](C)[C@@H](CN(C)S(=O)(=O)c2ccc(Cl)cc2)Oc2c(NC(=O)Nc3ccc(C(F)(F)F)cc3)cccc2C1=O` is “inactive”; for `C[C@@H]1CN([C@@H](C)CO)C(=O)Cc2cc(NC(=O)Cn3cnnn3)ccc2O[C@@H]1CN(C)C(=O)Nc1cccc2ccccc12` it is “inactive”.
The entry for `COc1ccc(NC(=O)Nc2ccc3c(c2)CC(=O)N([C@H](C)CO)C[C@@H](C)[C@@H](CN(C)Cc2ccc(C(F)(F)F)cc2)O3)cc1` is “active”; for `C[C@@H]1CCCCO[C@H](CN(C)S(=O)(=O)c2cccs2)[C@@H](C)CN([C@@H](C)CO)C(=O)c2cc(NC(=O)Nc3cccc4ccccc34)ccc2O1` it is “inactive”; for `CCC(=O)NC[C@H](Cc1ccc(OCCc2nc(-c3ccccc3)oc2C)cc1)N/C(C)=C\C(=O)c1ccc(C(F)(F)F)cc1` it is “active”.
For `C[C@H]1CN([C@@H](C)CO)C(=O)Cc2cc(NS(=O)(=O)c3ccccc3)ccc2O[C@H]1CN(C)Cc1ccc(-c2ccccc2)cc1` the value was “active”.
Consider `C[C@@H]1CCCCO[C@H](CN(C)S(C)(=O)=O)[C@@H](C)CN([C@@H](C)CO)C(=O)c2cc(NS(=O)(=O)c3ccccc3)ccc2O1`, for which the cytotoxicity call was “inactive”.
For `C[C@H](CO)N1C[C@H](C)[C@H](CN(C)Cc2ccc(C(F)(F)F)cc2)Oc2ccc(NC(=O)Cc3ccccc3)cc2C1=O` the value was “inactive”; for `O=C(C[C@@H]1CC=CC[C@H](NC(=O)OCC2c3ccccc3-c3ccccc32)C(=O)O[C@H](c2ccccc2)CNC1=O)N[C@H](CO)Cc1ccccc1`, “active”; for `O=C(NCC(F)(F)F)c1cc2c(c(-c3cccc(-c4ccccc4F)c3)n1)[C@@H](CCO)N(C(=O)CC1CC1)C2`, “active”.
On to `CS(=O)(=O)N1CCN(Cc2cc3nc(-c4cccc5n[nH]cc45)nc(N4CCOCC4)c3s2)CC1`, for which the cytotoxicity call was “active”.
The entry for `O=C(O)c1cncnc1N1CCCC1` is “inactive”; for `Fc1cccc(-c2csc(COc3ccccc3Cl)n2)c1` it is “inactive”.
For `C[C@H](CO)N1C[C@H](C)[C@@H](CN(C)Cc2ccc(Cl)c(Cl)c2)OCCCC[C@H](C)Oc2ccc(NC(=O)CCC(F)(F)F)cc2C1=O` the value was “inactive”; for `COc1ccc(C#Cc2ccc([C@H]3[C@H](CO)N4CCCCN(S(=O)(=O)c5cn(C)cn5)C[C@@H]34)cc2)cc1`, “inactive”; for `C=C(/C=C/CNS(=O)(=O)c1ccc(C)cc1)[C@H](O)[C@H]1CCCN1S(=O)(=O)c1ccccc1[N+](=O)[O-]`, “inactive”.
For `COCC(=O)Nc1ccc2c(c1)OC[C@H](C)N(Cc1cccc(F)c1)C[C@H](C)[C@@H](OC)CN(C)C2=O` the value was “inactive”; for `C[C@H]1CN([C@@H](C)CO)S(=O)(=O)c2ccc(C#CC3CCCC3)cc2O[C@H]1CN(C)C(=O)Cc1ccncc1`, “inactive”.
Consider `C[C@@H]1CN([C@@H](C)CO)C(=O)c2c(c3ccccc3n2C)-c2ccccc2CO[C@@H]1CN(C)Cc1cccc(F)c1`, for which the cytotoxicity call is “inactive”.
Consider `CC(C)NC(=O)Nc1cccc2c1O[C@H](CN(C)C(=O)NC1CCCCC1)[C@H](C)CN([C@@H](C)CO)C2=O`, for which the cytotoxicity call is “inactive”.
As for `C[C@@H](NC(=O)C[C@@H]1CC[C@H](NC(=O)CN2CCOCC2)[C@@H](CO)O1)c1ccccc1`, the cytotoxicity call is “inactive”.
The entry for `C[C@@H]1CN([C@@H](C)CO)S(=O)(=O)c2ccc(-c3ccc(F)cc3)cc2O[C@@H]1CN(C)S(C)(=O)=O` is “inactive”; for `CC(=O)OC1CCC2(C)C(CC(OC(C)=O)C3(C)C2CCC2(C)C(c4ccoc4)OC(=O)C4OC423)C1(C)C` (stereo not drawn) [3beta-ACETOXYDEOXODIHYDROGEDUNIN ] it is “inactive”; for `C[C@H](CO)N1C[C@H](C)[C@@H](CN(C)C(=O)Nc2cccc3ccccc23)Oc2ccc(NC(=O)Cc3ccccc3)cc2CC1=O` it is “active”.
The entry for `CN(C)Cc1ccc([C@@H](N)c2ccncc2)cc1` is “inactive”; for `O=C(CCCCCNC(=O)OCc1ccc(CO[C@@H]2C[C@H](C3CCCCC3)C=C(C(=O)N3CCN(Cc4ccc5c(c4)OCO5)CC3)O2)cc1)NO` it is “inactive”; for `C[C@H]1CN([C@@H](C)CO)C(=O)Cc2cc(NS(=O)(=O)c3cccs3)ccc2O[C@@H]1CN(C)Cc1ccc(Cl)c(Cl)c1` it is “inactive”.
For `COc1ccc(NC(=O)Nc2ccc3c(c2)C(=O)N([C@H](C)CO)C[C@@H](C)[C@H](CN(C)Cc2ccc(C(F)(F)F)cc2)OCCCC[C@H](C)O3)cc1` the value was “inactive”; for `C[C@@H]1CN([C@@H](C)CO)C(=O)c2cc(NC(=O)Nc3ccc(C(F)(F)F)cc3)ccc2O[C@@H]1CN(C)Cc1ccc(-c2ccccc2)cc1`, “active”; for `CC(C)Cc1ccc([C@@H](C)C(=O)Nc2ccc(Cl)cc2)cc1`, “inactive”.
For `CC(C)C#Cc1cnc2c(c1)C(=O)N([C@@H](C)CO)C[C@@H](C)[C@@H](CN(C)S(=O)(=O)c1cn(C)cn1)O2`, the cytotoxicity call was “inactive”.
The entry for `C[C@H]1CCCCO[C@H](CN(C)Cc2ccc(Cl)c(Cl)c2)[C@@H](C)CN([C@@H](C)CO)C(=O)c2cc(NC(=O)Nc3ccccc3)ccc2O1` is “inactive”; for `C[C@@H]1CCCCO[C@@H](CN(C)Cc2ccncc2)[C@H](C)CN([C@H](C)CO)C(=O)c2cc(NC(=O)Cc3ccccc3)ccc2O1` it is “inactive”.
The entry for `C[C@H]1CN([C@@H](C)CO)C(=O)Cc2cc(NC(=O)C3CCCCC3)ccc2O[C@@H]1CN(C)C(=O)Nc1ccc(C(F)(F)F)cc1` is “inactive”; for `C[C@@H]1CCCCO[C@@H](CN(C)C(=O)Nc2ccc3c(c2)OCO3)[C@H](C)CN([C@H](C)CO)C(=O)c2cc(NC(=O)Cc3ccccc3)ccc2O1` it is “inactive”.
For `COC(=O)C=CC(=O)OC` the value was “inactive”; for `C/C=C(/C)C(=O)O[C@@H]1[C@H](OC(C)=O)[C@]2(CO)[C@H](O)C[C@]3(C)C(=CC[C@H]4[C@@]5(C)CC[C@H](O[C@@H]6O[C@H](C(=O)O)[C@@H](O[C@@H]7O[C@H](CO)[C@@H](O)[C@H](O)[C@H]7O)[C@H](O)[C@H]6O[C@@H]6O[C@H](CO)[C@@H](O)[C@H](O)[C@H]6O)[C@](C)(CO)[C@@H]5CC[C@]43C)[C@@H]2CC1(C)C`, “inactive”.
In the case of `C[C@@H]1CN([C@H](C)CO)C(=O)c2cc(NC(=O)Cc3cn(C)c4ccccc34)ccc2O[C@H]1CN(C)Cc1ccc(-c2ccccc2)cc1`, the cytotoxicity call is “inactive”.
On to `COc1ccc(S(=O)(=O)Nc2ccc3c(c2)C(=O)N([C@@H](C)CO)C[C@@H](C)[C@H](CN(C)S(=O)(=O)c2ccc(F)cc2)O3)cc1`, for which the cytotoxicity call is “inactive”.
The entry for `Cc1cccc([C@@H](N)c2nccn2C)c1` is “inactive”; for `CN(C)C1CCN(C(=O)c2cnc(-c3noc4cc(-c5cccc(C(F)(F)F)c5)ccc34)s2)CC1` it is “active”; for `C[C@@H]1CCCCO[C@H](CN(C)C(=O)c2ccccc2)[C@H](C)CN([C@H](C)CO)C(=O)c2cc(NC(=O)C3CCCCC3)ccc2O1` it is “inactive”.
For `C[C@@H]1CN([C@H](C)CO)C(=O)c2cc(NC(=O)Nc3ccc(F)cc3)ccc2O[C@@H](C)CCCCO[C@H]1CN(C)Cc1ccc(C(F)(F)F)cc1` the value was “active”.
The entry for `C[C@@H]1CN([C@@H](C)CO)C(=O)c2cc(NC(=O)Nc3ccccc3)ccc2O[C@@H](C)CCCCO[C@@H]1CN(C)CC1CCCCC1` is “active”; for `Cc1ccc(S(=O)(=O)N(C)C[C@H]2OCCCC[C@@H](C)Oc3ccc(NS(C)(=O)=O)cc3C(=O)N([C@H](C)CO)C[C@@H]2C)cc1` it is “inactive”; for `C[C@@H]1CN([C@@H](C)CO)C(=O)c2cccc(NC(=O)NC3CCCCC3)c2O[C@H]1CN(C)Cc1ccc(Cl)c(Cl)c1` it is “inactive”.
`C[C@H]1CN([C@@H](C)CO)C(=O)c2cc(NC(=O)CCCCCC(=O)Nc3ccccc3N)ccc2O[C@H]1CN(C)Cc1ccc(-c2ccccc2)cc1`: the cytotoxicity call is “inactive”.

Values taken from the antibiotic and cytotoxicity screens of Wong et al. (2023).
